Among all 5,500 compounds or so, about 2,000 (36%) were called active. Not shown: some 18% with an inconclusive outcome. The list shows a part of the results. A number with no mark means an inactive call. Cut-off read from the data, not from the text of the source: active = normalized growth mostly below about 0.91 (no sharp cut-off); inconclusive = no clear call, values can overlap the other calls; inactive = mostly above about 0.92.
Test: chemical genetic growth profiling, strain panel (AID 1159580);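 note: tested at 20 µM; growth read once vehicle control cultures reached saturation at 30 °C; 1 = growth at the plate median or of vehicle wells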
Conditions: growth OD

SMILES: C=CCc1ccc(O)c(OC)c1
- normalized growth (S. cerevisiae deletion strains, locus YJL187C, strain SWE1, stronger effect = lower value): 0.999
- normalized growth (S. cerevisiae deletion strains, locus YJR043C, strain POL32, stronger effect = lower value): 0.913
- normalized growth (S. cerevisiae deletion strains, locus YJR066W, strain TOR1, stronger effect = lower value): 0.973
- normalized growth (S. cerevisiae deletion strains, locus YJR075W, strain HOC1, stronger effect = lower value): 0.885
- normalized growth (S. cerevisiae deletion strains, locus YKL009W, strain mrt4, stronger effect = lower value): 0.998
- normalized growth (S. cerevisiae deletion strains, locus YKL068W, stronger effect = lower value): 0.923 (active)
- normalized growth (S. cerevisiae deletion strains, locus YKL085W, strain MDH1 (second series), stronger effect = lower value): 0.894 (active)
- normalized growth (S. cerevisiae deletion strains, locus YKL085W, strain MDH1, stronger effect = lower value): 0.894 (active)
- normalized growth (S. cerevisiae deletion strains, locus YKL160W, strain elf1, stronger effect = lower value): 1.02
- normalized growth (S. cerevisiae deletion strains, locus YKR001C, strain vps1, stronger effect = lower value): 0.813 (active)
- normalized growth (S. cerevisiae deletion strains, locus YKR026C, strain gcn3, stronger effect = lower value): 0.989
- normalized growth (S. cerevisiae deletion strains, locus YKR091W, strain srl3, stronger effect = lower value): 0.992
- normalized growth (S. cerevisiae deletion strains, locus YLL001W, strain dnm1, stronger effect = lower value): 1.02
- normalized growth (S. cerevisiae deletion strains, locus YLL026W, stronger effect = lower value): 0.989
- normalized growth (S. cerevisiae deletion strains, locus YLL041C, strain sdh2, stronger effect = lower value): 0.989
- normalized growth (S. cerevisiae deletion strains, locus YLR027C, strain aat2, stronger effect = lower value): 0.99
- normalized growth (S. cerevisiae deletion strains, locus YLR039C, strain RIC1, stronger effect = lower value): 0.605 (active)
- normalized growth (S. cerevisiae deletion strains, locus YLR058C, strain SHM2, stronger effect = lower value): 0.949
- normalized growth (S. cerevisiae deletion strains, locus YLR102C, strain apc9, stronger effect = lower value): 0.95
- normalized growth (S. cerevisiae deletion strains, locus YLR113W, strain HOG1, stronger effect = lower value): 0.962
- normalized growth (S. cerevisiae deletion strains, locus YLR221C, strain rsa3, stronger effect = lower value): 1.01
- normalized growth (S. cerevisiae deletion strains, locus YLR258W, strain gsy2, stronger effect = lower value): 1.01
- normalized growth (S. cerevisiae deletion strains, locus YLR262C, strain YPT6 (second series), stronger effect = lower value): 0.998
- normalized growth (S. cerevisiae deletion strains, locus YLR262C, strain YPT6, stronger effect = lower value): 0.674
- normalized growth (S. cerevisiae deletion strains, locus YLR268W, strain sec22, stronger effect = lower value): 1.01
- normalized growth (S. cerevisiae deletion strains, locus YLR320W, strain mms22, stronger effect = lower value): 0.996
- normalized growth (S. cerevisiae deletion strains, locus YLR330W, strain CHS5, stronger effect = lower value): 0.885 (active)
- normalized growth (S. cerevisiae deletion strains, locus YLR342W, strain FKS1 (second series), stronger effect = lower value): 0.888
- normalized growth (S. cerevisiae deletion strains, locus YLR342W, strain FKS1, stronger effect = lower value): 0.999
- normalized growth (S. cerevisiae deletion strains, locus YLR357W, strain rsc2, stronger effect = lower value): 0.992
- normalized growth (S. cerevisiae deletion strains, locus YLR370C, strain arc18, stronger effect = lower value): 0.997
- normalized growth (S. cerevisiae deletion strains, locus YLR371W, strain rom2, stronger effect = lower value): 0.692 (active)
- normalized growth (S. cerevisiae deletion strains, locus YLR384C, strain iki3, stronger effect = lower value): 0.991
- normalized growth (S. cerevisiae deletion strains, locus YLR418C, strain cdc73, stronger effect = lower value): 0.799 (active)
- normalized growth (S. cerevisiae deletion strains, locus YML016C, strain PPZ1, stronger effect = lower value): 0.91 (active)
- normalized growth (S. cerevisiae deletion strains, locus YML032C, strain rad52, stronger effect = lower value): 0.93
- normalized growth (S. cerevisiae deletion strains, locus YML120C, strain ndi1, stronger effect = lower value): 1.03
- normalized growth (S. cerevisiae deletion strains, locus YML124C, strain tub3, stronger effect = lower value): 0.917 (active)
- normalized growth (S. cerevisiae deletion strains, locus YMR058W, strain fet3, stronger effect = lower value): 1
- normalized growth (S. cerevisiae deletion strains, locus YMR078C, strain ctf18, stronger effect = lower value): 0.917
- normalized growth (S. cerevisiae deletion strains, locus YMR125W, strain sto1, stronger effect = lower value): 0.965
- normalized growth (S. cerevisiae deletion strains, locus YMR129W, stronger effect = lower value): 0.984
- normalized growth (S. cerevisiae deletion strains, locus YMR205C, strain PFK2, stronger effect = lower value): 0.995
- normalized growth (S. cerevisiae deletion strains, locus YMR223W, strain ubp8, stronger effect = lower value): 0.936
- normalized growth (S. cerevisiae deletion strains, locus YMR231W, strain pep5, stronger effect = lower value): 0.983
- normalized growth (S. cerevisiae deletion strains, locus YMR307W, strain GAS1, stronger effect = lower value): 1
- normalized growth (S. cerevisiae deletion strains, locus YNL067W, strain RPL9B, stronger effect = lower value): 0.97
- normalized growth (S. cerevisiae deletion strains, locus YNL071W, strain lat1, stronger effect = lower value): 0.959
- normalized growth (S. cerevisiae deletion strains, locus YNL153C, strain GIM3, stronger effect = lower value): 0.991
- normalized growth (S. cerevisiae deletion strains, locus YNL183C, strain NPR1, stronger effect = lower value): 0.928
- normalized growth (S. cerevisiae deletion strains, locus YNL209W, strain ssb2, stronger effect = lower value): 0.999
- normalized growth (S. cerevisiae deletion strains, locus YNL233W, strain BNI4, stronger effect = lower value): 0.901
- normalized growth (S. cerevisiae deletion strains, locus YNL248C, strain rpa49, stronger effect = lower value): 1
- normalized growth (S. cerevisiae deletion strains, locus YNL250W, strain rad50, stronger effect = lower value): 0.924
- normalized growth (S. cerevisiae deletion strains, locus YNL271C, strain bni1, stronger effect = lower value): 0.931
- normalized growth (S. cerevisiae deletion strains, locus YNL298W, strain CLA4, stronger effect = lower value): 0.995
- normalized growth (S. cerevisiae deletion strains, locus YNL307C, strain MCK1, stronger effect = lower value): 0.932
- normalized growth (S. cerevisiae deletion strains, locus YNL322C, strain KRE1 (second series), stronger effect = lower value): 0.993
- normalized growth (S. cerevisiae deletion strains, locus YNR049C, strain mso1, stronger effect = lower value): 0.988
- normalized growth (S. cerevisiae deletion strains, locus YNR052C, strain pop2, stronger effect = lower value): 1.01
- normalized growth (S. cerevisiae deletion strains, locus YOL012C, strain htz1): 0.778
- normalized growth (S. cerevisiae deletion strains, locus YOL147C, strain pex11, stronger effect = lower value): 0.939
- normalized growth (S. cerevisiae deletion strains, locus YOR001W, strain rrp6, stronger effect = lower value): 1.01
- normalized growth (S. cerevisiae deletion strains, locus YOR061W, strain CKA2, stronger effect = lower value): 0.948
- normalized growth (S. cerevisiae deletion strains, locus YOR069W, strain VPS5, stronger effect = lower value): 0.948
- normalized growth (S. cerevisiae deletion strains, locus YOR070C, strain gyp1, stronger effect = lower value): 0.996
- normalized growth (S. cerevisiae deletion strains, locus YOR080W, strain dia2, stronger effect = lower value): 0.989
- normalized growth (S. cerevisiae deletion strains, locus YOR083W, strain WHI5, stronger effect = lower value): 1.04
- normalized growth (S. cerevisiae deletion strains, locus YOR106W, strain vam3, stronger effect = lower value): 1.04
- normalized growth (S. cerevisiae deletion strains, locus YOR136W, strain idh2, stronger effect = lower value): 0.992
- normalized growth (S. cerevisiae deletion strains, locus YOR144C, strain elg1, stronger effect = lower value): 0.937
- normalized growth (S. cerevisiae deletion strains, locus YOR184W, strain ser1, stronger effect = lower value): 0.973
- normalized growth (S. cerevisiae deletion strains, locus YOR231W, strain MKK1, stronger effect = lower value): 0.982
- normalized growth (S. cerevisiae deletion strains, locus YOR265W, strain rbl2, stronger effect = lower value): 0.999
- normalized growth (S. cerevisiae deletion strains, locus YOR270C, strain vph1, stronger effect = lower value): 0.964
- normalized growth (S. cerevisiae deletion strains, locus YOR290C, strain snf2, stronger effect = lower value): 0.986
- normalized growth (S. cerevisiae deletion strains, locus YOR316C, strain cot1, stronger effect = lower value): 0.939
- normalized growth (S. cerevisiae deletion strains, locus YPL051W, strain arl3, stronger effect = lower value): 1.02
- normalized growth (S. cerevisiae deletion strains, locus YPL078C, strain atp4, stronger effect = lower value): 1.01
- normalized growth (S. cerevisiae deletion strains, locus YPL106C, strain sse1, stronger effect = lower value): 0.948
- normalized growth (S. cerevisiae deletion strains, locus YPL240C, strain hsp82, stronger effect = lower value): 0.993
- normalized growth (S. cerevisiae deletion strains, locus YPL256C, strain CLN2, stronger effect = lower value): 0.973
- normalized growth (S. cerevisiae deletion strains, locus YPR119W, strain clb2, stronger effect = lower value): 0.916 (active)
- normalized growth (S. cerevisiae deletion strains, locus YPR141C, strain kar3, stronger effect = lower value): 0.879 (active)
- normalized growth (S. cerevisiae deletion strains, locus YPR163C, strain tif3, stronger effect = lower value): 0.969
- normalized growth (S. cerevisiae deletion strains, locus YPR167C, strain met16, stronger effect = lower value): 0.947
- normalized growth (S. cerevisiae deletion strains, strain wtn01, stronger effect = lower value): 0.988
- normalized growth (S. cerevisiae strains, strain wild type, stronger effect = lower value): 0.95

Source: PubChem BioAssay AID1159580 (chemical genetic matrix, 2015)
